More than one record can exist for a structure, and the calls need not agree. The source made the active and inactive calls. The calls were made as follows: active = hit-call score of the fitted dose curve at least 0.9, where 1 is the maximum; inactive = score below 0.9.

Read-out in the assay: CD40, CD40 (gene 958)
In words: BSK_SAg_CD40: BioMAP Diversity Plus: SAg Assay for CD40 Biomarker Activity (AID 2283088). The following applies: primary human HUVEC with PBMC; actives raise or lower the signal. The method, then: BSK_SAg is a cell-based, multiplexed-readout assay that uses umbilical vein endothelium and peripheral blood mononuclear cells, a human vascular primary cell co-culture, with measurements taken at 24 hours after chemical dosing in a 96-well plate.BSK_SAg_CD40 is one of 10 assay component(s) measured or calculated from the BSK_SAg assay. It is designed to make measurements of enzyme-linked immunosorbent assay, a form of binding reporter, as detected with fluorescence intensity signals by Enzyme-linked immunosorbent assay technology.Data from the assay component BSK_SAg_CD40 was analyzed into 1 assay endpoint. This assay endpoint, BSK_SAg_CD40, was analyzed with bidirectional fitting relative to DMSO as the negative control and baseline of activity. Using a type of binding reporter, gain or loss-of-signal activity can be used to understand changes in the signaling as they relate to the gene CD40. Furthermore, this assay endpoint can be referred to as a primary readout, because this assay has produced multiple assay endpoints where this one serves a signaling function. To generalize the intended target to other relatable targets, this assay endpoint is annotated to the cytokine intended target family, where the subfamily is inflammatory factor.
The levels of cell surface (or secreted, indicated by the prefix "s") biomarker endpoints were measured by ELISA. Overt cytotoxicity to cells in confluent adherent cultures (all systems other than the BT system) was assessed by measuring total protein levels using sulforhodamine B (SRB) staining in parallel cultures at the time of biomarker measurements, indicated as SRB endpoints. For proliferation assays for adherent cell types, individual cell types are cultured at sub-confluence and relative cell numbers quantified by SRB staining at time points optimized for each system (48 h: 3C and CASM3C systems; 72 h: BT and HDF3CGF systems; 96 h: SAg system). SRB was performed by staining cells with 0.1% SRB after fixation with 10% TCA and reading wells at 560 nm.Viability and proliferation of PBMC (T cells) was quantified by Alamar Blue reduction for the SAg and BT systems. For PBMC viability (referred to as PBMC Cytotoxicity within the assay endpoint names), cells were plated (75,000/well in a 96-well plate) and then chemical samples added for 1 h before addition of activators, SEB and TSST-1 (20 ng/mL final concentration each). Cells were incubated for 90 h. Then, Alamar Blue (20 uL/well) (Invitrogen, Cat DAL1100) was added for 6 h, and the plates were read with a fluorescence microplate reader at 546/580 nm (excitation/emission). For PBMC proliferation, cells were plated and activated as above but incubated for only 16 h prior to addition of Alamar Blue. Plates were read after 6 h.
`C=CC(=O)OCCCCCCCC(C)C`: the outcome was inactive.
Take `Oc1c(Cl)cc(Cl)c(Cl)c1Cl`: the AC50 is 20 µM (active).
For the molecule `O=C1CCCCCCCCCCC1`, the result was inactive.
For `COC(OC)(C(=O)c1ccccc1)c1ccccc1`, the result was inactive.
Same read-out and setting: for `O=C(Cl)c1c(Cl)c(Cl)c(C(=O)Cl)c(Cl)c1Cl` the value was “inactive”; for `O=C1CCCCCCCCCCCN1`, “inactive”; for `CC(C)c1cccc(C(C)C)c1N`, “inactive”.
On the same count and under the same terms, then `CC(CCC(=O)O)(c1ccc(O)cc1)c1ccc(O)cc1`, with “inactive”; and `CC(C)CCCCCOC(=O)CS`, with “inactive”.
With `CC/C=C\CCOC(=O)c1ccccc1O`, the AC50 was 33.6 µM (active).
Take `C=C(C)C(=O)OCCCCCCCCCCCC`: the result was inactive.
Still for that read-out and setting: for `C=CC(=O)NCOCCCC` the value was “inactive”; for `Fc1ccc(Br)cc1`, “inactive”; for `Oc1ccccc1Cc1ccccc1O`, “inactive”.
The same measure, in the same setting: for `CCOC(=O)C1=NOC(c2ccccc2)(c2ccccc2)C1` the value was “inactive”; for `CC=C(C)C(C)=O`, “inactive”; for `CC1=CC=C(C(C)C)CC1`, “inactive”.
With `C[N+](C)(C)CCCNS(=O)(=O)C(F)(F)C(F)(F)C(F)(F)C(F)(F)C(F)(F)C(F)(F)C(F)(F)C(F)(F)F`, the result was inactive and the AC50 was 30 µM (active).
On to `CCCCCCCCCCCC(=O)N(C)CC(=O)O`, for which the outcome was inactive.
Same read-out and setting: then `Oc1ccc(/C=C/c2cc(O)cc(O)c2)cc1`, with “inactive”.
Still for that read-out and setting: then `CCOC(=O)C1=NN(c2ccc(Cl)cc2Cl)C(C)(C(=O)OCC)C1` (stereo not given), with “inactive”; and `CC(C)[N+](C)(CCOC(=O)C1c2ccccc2Oc2ccccc21)C(C)C`, with “inactive”.
On the same count and under the same terms, for `c1ccc2sc(SSN3CCOCC3)nc2c1` the value was “inactive”; for `CCCC(C)C(=O)OCC` (stereo not given), “inactive”; for `CCCCCCCCC(CO)CCCCCC` (stereo not given), “inactive”.
Regarding `CCCCCCOC(=O)CCCCC(=O)OCCCCCC`, the outcome was inactive.
On the same count and under the same terms, for `CCc1cccc(C)c1N(C(=O)CS(=O)(=O)O)C(C)COC` (stereo not given) the value was “inactive”.
`C=CC(=O)OCCCCCCOC(=O)C=C`: the AC50 is 11 µM (active).
Regarding `CCC1(C)C(=O)N(Cl)C(=O)N1Cl` (stereo not given), the result was inactive.
Consider `CC=C(C)C=CC=C(C)C`, for which the concentration at half-maximal activity (AC50) is 6.97 µM (active).
`Cc1c(O)cccc1O`: the result was inactive.
As for `Cc1ccc([N+](=O)[O-])cc1N`, the result was inactive.
Still for that read-out and setting: for `Nc1cccc(N)n1` the value was “inactive”.
On the same count and under the same terms, for `C=CCCCCCCCCC=O` the value was “inactive”; for `CCNc1nc(NC(C)(C)C)nc(OC)n1`, “inactive”.
For the molecule `CCCCCCCO`, the result was inactive.
Take `C=CC(=O)NC(C)(C)C`: the result was inactive.
`CC1(C)CC(O)CC(C)(C)N1[O]`: the outcome was inactive.
`CCCCCCCCCCCC(C)=O`: the AC50 was 30 µM (active).

For orientation: AC50 means the concentration at which the activity in the assay is half-maximal.
